Screening data from PubChem BioAssay.
The list is not random: actives were taken first. Their share in the collection is about 21%.
NS1 inh – inhibitors of influenza NS1 protein function | Potency, µM (highest dose often 46.1 µM), for inactives: at the top dose activity, positive = more growth | 270,000 tested, 0.4% active | AID 2326; further: potency means the concentration at half of the fitted maximal effect; actives are rising curves; nearly all actives have a fitted effect of over 50% in size
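A cell-based growth assay was used: compounds that relieve NS1-induced slow growth of budding yeast raise OD600. Assay medium was yeast nitrogen base with ammonium sulphate and -URA supplement, pH 6.0, with 2% galactose.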
SARS PLP yeast – inhibitors of SARS-CoV papain-like protease in yeast; 330,000 tested, 0.19% active; Potency, µM (doses to about 32.9 µM), for inactives: at the top dose activity, positive = growth rescue, usual class: activators; AID 485353; S. cerevisiae expressing SARS-CoV PLpro, growth rescue; further: potency means the concentration at half of the fitted maximal effect; 0% is about no effect; nearly all actives have a fitted effect of over 55% in size
Pf growth 96h – P. falciparum growth inhibition at 96 hours. 320,000 tested, 6.9% active. AID 504834. P. falciparum luciferase reporter growth, 96 h. Potency, µM (doses to about 28.7 µM), without a hit: at the highest dose activity change, negative = inhibition, most hits filed as inhibitors; active means well fitted inhibition curve with a large enough effect; inconclusive means small, poorly fitted or top-dose-only effect, or another doubt; inactive means no such curve, though single readings can be large or run the other way; further: potency means the concentration at half of the fitted maximal effect; on the % scale 0 is the no-effect control and ±100 the full control effect
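Two-generation exposure (96 h) targets delayed-death phenotype. Reporter parasites carrying integrated firefly luciferase, in red cells at 2% hematocrit and 0.05% parasitemia final, kept at 37 C, 5% CO2; luminescence loss indicates inhibition.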
CHX counter – affects cycloheximide protein synthesis inhibition readout, counter-screen | 300,000 tested, 12% active | cell reporter, cycloheximide protein synthesis inhibition counterscreen | max response, %; in the data active means max response mostly above about 13%, no sharp cut-off; inactive means mostly below about 14%; further: read at 38.3 µM for the half of the compounds with a filed dose; 0% is about no effect
Shiga toxin inh – inhibitors of Shiga toxin in Vero cells. Vero cells, Shiga toxin protein synthesis inhibition reporter. inhibition, % at 38.7 µM. 290,000 tested, 9.2% active; in the data active means inhibition mostly above about 28%, no sharp cut-off; inactive means mostly below about 43%; further: 0% is about no effect
Pf growth 48h – inhibits P. falciparum growth in the first generation, 48 h; Potency, µM (titrated, usually from 28.7 µM), for the others: at the top dose activity change, negative = inhibition, most hits filed as inhibitors; P. falciparum luciferase growth in erythrocytes, 48 h; 310,000 tested, 5.9% active; AID 504832; active means well fitted inhibition curve with a large enough effect; inconclusive means small, poorly fitted or top-dose-only effect, or another doubt; inactive means no such curve, though single readings can be large or run the other way; further: potency means the concentration at half of the fitted maximal effect; on the % scale 0 is the no-effect control and ±100 the full control effect
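Erythrocytes infected with P. falciparum carrying an integrated firefly luciferase reporter (2% hematocrit, 0.1% parasitemia final) were exposed to compounds in RPMI 1640 with 0.5% Albumax at 37 C, 5% CO2. Growth inhibition was scored as reduced luminescence.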
Starred values were filed as active, the others as inactive; i = inactive; ? = inconclusive; nt = no result shown; [ ] = remark or other dose. Unless noted, the call rests on the fitted dose curve.

SMILES	NS1 inh	SARS PLP yeast	Pf growth 96h	CHX counter	Shiga toxin inh	Pf growth 48h
CSc1nc2sc3c(c2c(=O)n1C)CCC3	-13%	-9%	67%	-1	2	2%
C[C@]12C=CC(=O)C=C1CC[C@@H]1C2[C@@H](O)C[C@@]2(C)C1CC[C@]2(O)C(=O)COC(=O)CCC(=O)O (some centres not stated)	0%	7%	25%	-4	-13	-16%[0.00184 µM]
COc1ccc(/C=C/C(=O)NCC(=O)N/N=C(/CCC(=O)O)c2ccccc2)cc1	1%	-2%	20%	8	0	-1%
CC(C)C(C)(C#N)NC(=O)CSc1nnc(-c2ccccc2)o1 (configuration not stated)	-3%	5%	-14%	1	20	nt
Cc1ccc(Cl)cc1NC(=O)CC1NCCNC1=O (configuration not stated)	18%	-13%	-11%	-2	-3	-5%
O=Cc1ccc(OCc2ccc3ccccc3c2)cc1	-17%	1%	?	54*	nt	36%
CCc1ccc(NC(=O)COc2coc(CN3CCN(c4ccccc4)CC3)cc2=O)cc1	nt	-2%	?	nt	nt	5.2µM*
Cc1ccccc1NC(=O)CSc1nnc(-c2ccccn2)o1	5%	7%	20%	-5	-4	154%
CN(C)S(=O)(=O)c1cccc(NC(=S)NCCc2ccccn2)c1	nt	-5%	16%	9	17	8%
CCn1nnnc1SCC(=O)Nc1nc(C)c(C)s1	0%	12%	?	29*	44*	85%
CC1=NN(C(N)=S)C(=O)C1N=Nc1cccc(C)c1 (configuration not stated)	-55%	1%	?	22*	24	12µM*
CC(C)N1CCN(Cc2coc3ccccc3c2=O)CC1CCO (configuration not stated)	0%	1%	0%	17*	24	17%
S=C(Nc1ccccc1Cl)N(Cc1ccccc1)Cc1ccccn1	nt	0%	1µM*	9	24	?
COCCN(C(=O)COC(=O)c1ccccc1Nc1ccccc1)c1c(N)n(Cc2ccccc2)c(=O)[nH]c1=O	nt	-3%	9.3µM*	nt	nt	?
CCN(C(=O)CSc1nnc(Nc2ccccc2)s1)C1CCS(=O)(=O)C1 (configuration not stated)	nt	2%	?	4	46	-21%
O=C(c1ccco1)N1CCN(CC(O)COc2ccc(Br)cc2)CC1 (configuration not stated)	2%	1%	-1%	2	-12	22%
O=C(NCc1ccco1)C1CC(c2ccc(F)cc2)=NO1 (configuration not stated)	-5%	-1%	53%	17*	36	46%
Cc1ccc(C(=O)N/C(=C\c2ccc(C(C)C)cc2)C(=O)NCCCN2CCOCC2)cc1	-10%	-12%	?	-3	39	-11%
Cc1cc2nc(N3CCN(C(=O)c4ccco4)CC3)sc2cc1C	nt	1%	-24%	nt	nt	-12%
COc1ccc(S(=O)(=O)N2CCN(C(=O)c3cc4c(s3)CCC4)CC2)cc1	nt	1%	nt	nt	nt	nt
CN(C)CCN(CC1CCCN(Cc2ccccc2F)C1)C(=O)c1ccc(Cl)cc1 (configuration not stated)	2%	0%	13µM*	-1	-2	?
Cc1ccc(C(=O)CCC(=O)N2CCN(C(=O)c3ccco3)CC2)cc1	6%	1%	3%	3	5	22%
Cc1occc1C(=O)NNC(=S)Nc1ccccc1	6%	-3%	193%	35*	77*	151%
COc1ccc(/C=C2/SC(=O)NC2=O)cc1	-62%	-6%	13µM*	39*	52*	73%
Cc1ccc(Nc2c(-c3ccco3)nc3nc(C)cc(C)n23)cc1	nt	-8%	?	4	-16	8%
SMILES	NS1 inh	SARS PLP yeast	Pf growth 96h	CHX counter	Shiga toxin inh	Pf growth 48h
COc1ccc(CCn2c(-c3cc([N+](=O)[O-])cc([N+](=O)[O-])c3)nc3nc4ccccc4nc32)cc1	24%	12%	0.74µM*	-3	3	?
COc1ccccc1C(=O)Nc1nnc(SCC(=O)NC2CCCC2)s1	2%	2%	105%	63*	166*	216%
CC(C)CCn1c(NCCc2ccccc2)nc2c1c(=O)n(C)c(=O)n2C	5%	1%	?	-7	3	?
COc1ccc(C(=O)Nc2cc(Cl)ccc2N2CCOCC2)cc1S(=O)(=O)N1CCOCC1	nt	-3%	?	nt	nt	10µM*
C=CCn1cc(/C=N/NC(=O)COc2cccc3cccnc23)c2ccccc21	2%	3%	?	10	13	-3%
C/C(=N\O)c1ccc(N2C(=O)C3CC=C(Cl)CC3C2=O)cc1 (configuration not stated)	4%	5%	5.2µM*	37*	80*	i
COc1cc(NC(=O)Cn2nc(C(F)(F)F)c(Br)c2C)cc([N+](=O)[O-])c1	3%	-16%	?	-3	-5	?
Cc1cc(C)n(C(=O)/C=C/c2cccs2)n1	-8%	1%	10%	29*	64*	25%
C/C=C/c1ccc(OCC(=O)OCc2csc(CC(=O)Nc3ccccc3C)n2)c(OC)c1	16%	-3%	-5%	2	-7	-13%
O=C(O)CC/C(=C\c1ccc(N2CCOCC2)c([N+](=O)[O-])c1)c1nc2ccccc2s1	10%	-2%	16%	11*	21	-4%
O=C(Nc1cnn(Cc2ccc(F)cc2)c1)c1cc(-c2ccc(Br)cc2)on1	-10%	nt	nt	nt	nt	nt
Cc1c(NC(=O)C(C)OC(=O)CCOc2ccccc2)c(=O)n(-c2ccccc2)n1C (configuration not stated)	nt	nt	76%	nt	nt	2%
COc1ccc(C2C(C(=O)c3ccco3)=C(O)C(=O)N2CCCn2ccnc2)c(OC)c1 (configuration not stated)	15%	1%	?	32*	48	-5%
Cc1ccc2c(C(=O)CN3CCN(C4CCCCC4)CC3)c(C)[nH]c2c1	3%	-1%	-20%	-1	13	2.6µM*
O=C(CSc1nnc(Cc2cccs2)n1C1CC1)NC1CCS(=O)(=O)C1 (configuration not stated)	nt	-8%	-17%	nt	nt	?
O=C(CCNC(=O)N1CC(=O)Nc2ccccc21)Nc1cccc(Cl)c1	-1%	-7%	?	8	-14	0%
CSc1nncc(/C(C)=N\Nc2ccccc2)n1	-76%	-14%	0%	17	-9	49%
Cc1cc(C)c2[nH]c(=O)c(CN(CC3CCCO3)C(=S)NCc3ccco3)cc2c1 (configuration not stated)	14%	3%	-1%	-1	-4	-5%
